Screening data: PubChem BioAssay, several laboratories
The list is not random: actives were taken first. Their share in the collection is about 3.1%.
SSB-PriA inh = inhibitors of Klebsiella pneumoniae PriA binding to SSB C-terminal tail; inhibition, % at 33 µM; 0.6% of 430,000 active; AlphaScreen SSBct-PriA binding, biotinylated peptide; in the data active = inhibition mostly above about 37%, no sharp cut-off; inactive = mostly below about 20%;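 also: plate controls were negative control peptide for no effect and reference peptide for full effect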
BoNT-F LC inh = blocks Botulinum neurotoxin F light chain protease; 0.22% of 360,000 active; inhibition, % at 10 µM; Multiplex microsphere protease cleavage assay, flow cytometry; AID 588497; in the data active = inhibition above about 35%, passing the limit was not always enough; inconclusive = no clear call, values can overlap the other calls; also: plate controls were buffer without enzyme for full effect and enzyme alone for no effect
Bead autofluor = counter-screen for toxin protease inhibitors: compound fluorescence; compound autofluorescence counterscreen, microsphere flow cytometry; hits give high values; fluorescence intensity (concentration not given with the values); 3.1% of 360,000 active; AID 624483; in the data active = fluorescence intensity above about 16000; inconclusive = no clear call, values can overlap the other calls
BoNT-A LC inh2 = BoNT A light chain protease inhibition. AID 588499. multiplex microsphere protease substrate cleavage, flow cytometry. 0.17% of 360,000 active. inhibition, % at 10 µM; also: plate controls were buffer without enzyme for full effect and enzyme alone for no effect
Anthrax LF inh2 = anthrax lethal factor protease inhibition | P15917 | multiplex microsphere protease cleavage assay, LF | inhibition, % at 10 µM | 0.12% of 360,000 active | AID 588501; also: plate controls were buffer without enzyme for full effect and enzyme alone for no effect
Target sequence (P15917 whole entry, looked up): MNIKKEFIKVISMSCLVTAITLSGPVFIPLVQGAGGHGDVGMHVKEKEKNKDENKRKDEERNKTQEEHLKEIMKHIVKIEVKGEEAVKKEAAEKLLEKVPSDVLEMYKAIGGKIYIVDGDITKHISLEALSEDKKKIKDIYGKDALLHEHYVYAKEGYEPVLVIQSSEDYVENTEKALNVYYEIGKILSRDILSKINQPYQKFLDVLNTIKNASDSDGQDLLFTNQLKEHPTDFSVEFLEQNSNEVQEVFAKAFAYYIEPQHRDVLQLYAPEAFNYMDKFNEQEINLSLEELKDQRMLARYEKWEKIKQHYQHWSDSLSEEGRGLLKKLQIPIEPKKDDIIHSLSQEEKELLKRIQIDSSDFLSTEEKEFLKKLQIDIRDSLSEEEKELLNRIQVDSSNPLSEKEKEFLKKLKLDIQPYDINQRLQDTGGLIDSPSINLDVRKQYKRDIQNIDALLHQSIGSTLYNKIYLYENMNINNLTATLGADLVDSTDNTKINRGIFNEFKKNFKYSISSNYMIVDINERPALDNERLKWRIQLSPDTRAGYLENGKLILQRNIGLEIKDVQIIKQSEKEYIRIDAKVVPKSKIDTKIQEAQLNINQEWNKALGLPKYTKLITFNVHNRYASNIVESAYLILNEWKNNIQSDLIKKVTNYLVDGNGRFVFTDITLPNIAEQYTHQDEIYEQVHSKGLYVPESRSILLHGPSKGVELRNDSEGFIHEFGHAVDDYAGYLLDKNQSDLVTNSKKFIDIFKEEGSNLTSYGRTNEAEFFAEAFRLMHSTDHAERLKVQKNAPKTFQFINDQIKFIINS
BoNT-A LC CP1 = inhibitors of Botulinum neurotoxin A light chain protease. shares compounds with BoNT-F LC inh. multiplex microsphere protease assay, flow cytometry. 3% of 720 active. inhibition, % at 10 µM; in the data active = inhibition above about 32%
BoNTF LC inh 1 = BoNT/F light chain protease inhibition; multiplex microsphere protease cleavage assay, flow cytometry; 720 tested, under 10 active; inhibition, % at 10 µM; shares compounds with BoNT-F LC inh; call rule not given here
Anthrax LF CP1 = Bacillus anthracis lethal factor protease inhibition; shares compounds with BoNT-F LC inh; multiplex microsphere protease cleavage assay, LF; inhibition, % at 10 µM; 720 tested, under 10 active; call rule not given here
* = called active by the depositor; ? = inconclusive; . = not tested or not shown; + = active, no number; ! = not active in a repeat. Rule as the data show it, unless noted: active = inhibition above about 30%; inconclusive = no clear call, values can overlap the other calls; inactive = below that.

SMILES | SSB-PriA inh | BoNT-F LC inh | Bead autofluor | BoNT-A LC inh2 | Anthrax LF inh2 | BoNT-A LC CP1 | BoNTF LC inh 1 | Anthrax LF CP1
CS(=O)(=O)c1ccc(Nc2nc(C(=O)Nc3ccccc3C(N)=O)cs2)cc1 | -11 | . | . | . | . | . | . | .
COc1ccc(-n2nnc(C(=O)O)c2-c2ccccc2)cc1 | 18 | . | . | . | . | . | . | .
COc1ccc(-c2cc(-c3cccs3)nc3sc(C#N)c(N)c23)cc1 | -34 | 8 | 2358 | 40* | 16 | 12 | -1 | 2
CN1C(=O)C(C)(C)COc2ccc(NC(=O)c3ccc4c(c3)OCO4)cc21 | 32 | . | . | . | . | . | . | .
C=CCn1cnc2c(oc3ccccc32)c1=O | -6 | 7 | 3046 | 3 | 35* | -2 | -3 | -3
NS(=O)(=O)c1ccc(CNC(=O)NC23CC4CC(CC(C4)C2)C3)cc1 | -7 | 11 | 17603* | ? | -16 | . | . | .
COc1ccc(CCNC(=O)c2cccc(-n3cnnn3)c2)cc1 | -3 | -2 | 3683 | 0 | -5 | . | . | .
COc1ccc(OC)c(-c2ccc(N3CCN(S(=O)(=O)c4cccnc4)CC3)nn2)c1 | -36 | . | . | . | . | . | . | .
c1ccc(-c2cnn3c(-c4ccccc4)c(-c4ccccc4)nc3n2)cc1 | -3 | 21 | 5602 | 37* | 21 | 26 | 23 | 11
CC(C)OCCCNC(=O)c1ccc(Br)cc1 | -8 | 3 | 15661 | 2 | 2 | . | . | .
COCC(=O)NCc1ccc2c(c1)cc(C)n2C | -11 | -5 | 1948 | 5 | 1 | 3 | -5 | -1
COc1cccc2cc(C(=O)Nc3ccc4c(c3)CC(=O)N4)oc12 | -4 | . | . | . | . | . | . | .
Cc1cc(C)cc(S(=O)(=O)NCCNC(=O)c2ccc(NC(=O)C3CC3)cc2)c1 | -2 | . | . | . | . | . | . | .
O=C(Nc1cnn(Cc2ccccc2)c1)c1cc2nc(-c3ccco3)cc(C(F)(F)F)n2n1 | -14 | 6 | 3153 | 0 | 1 | -1 | -1 | 0
COc1cc(NC(=O)c2c(OC)cccc2OC)ccc1NC(=O)c1cc2ccccc2o1 | -5 | -39 | 3480 | -2 | 32* | 1 | -1 | 0
O=C(NCCN1CCOCC1)C(=O)Nc1ccc(Cl)c(N2CCCS2(=O)=O)c1 | -4 | . | . | . | . | . | . | .
CCOc1ccccc1NC(=O)c1ccc(S(=O)(=O)N(C)C)cc1 | -21 | 4 | ? | 0 | 39* | 0 | -4 | -1
CC(=O)N1N=C(c2c(-c3ccccc3)c3cc(Cl)ccc3[nH]c2=O)CC1c1nc2ccccc2n1C(C)=O (stereo not given) | 5 | . | . | . | . | . | . | .
COc1ccccc1-c1ccc(SCc2ccccc2)nn1 | -37 | 6 | 4296 | 32* | 25 | 6 | -12 | 2
Cc1cc2cc(CNC(=O)NC3CCCCC3)ccc2[nH]1 | 53* | -131 | 2837 | 37* | -62 | 6 | -48 | -14
CCOC(=O)Nc1ccc(S(=O)(=O)Nc2nccc(C)n2)cc1 | 5 | ? | ? | ? | ? | . | . | .
Cc1cc(Cl)ccc1NC(=O)CSc1cccc2cccnc12 | 47 | . | . | . | . | . | . | .
S=c1nc(Cc2ccccc2)[nH]c2ccccc12 | -4 | 51* | 15764 | -12 | -8 | -1 | -5 | -1
O=C1NC2(CCCCC2)N=C1c1ccc(Br)cc1 | -27 | 12 | 4559 | 0 | 0 | . | . | .
Cc1ccc(NC(=O)N2CCC(Oc3cnccn3)CC2)cc1C | 0 | . | . | . | . | . | . | .
SMILES | SSB-PriA inh | BoNT-F LC inh | Bead autofluor | BoNT-A LC inh2 | Anthrax LF inh2 | BoNT-A LC CP1 | BoNTF LC inh 1 | Anthrax LF CP1
Cn1ccnc1C(O)c1cc(C(C)(C)C)c(O)c(C(C)(C)C)c1 (stereo not given) | -1 | 14 | 6965 | 25 | 32* | 4 | 0 | 2
CCN(CC)c1ccc(/C=N/N2C(=O)c3ccccc3C2=O)cc1 | . | -5 | 2437 | 0 | -1 | . | . | .
COc1ccc(Nc2nc3ccc(OC)cc3s2)cc1 | 38*! | -2 | 4099 | -1 | 2 | . | . | .
CCOc1ccc(CC2c3cc(OCC)c(OCC)cc3CCN2C(=O)CN2CCN(C)CC2)cc1OCC (stereo not given) | -1 | 35* | 3816 | -4 | -3 | -2 | -2 | -2
Cc1cc(C)c2c(c1)NC(c1cc3c(cc1Br)OCO3)C1CC=CC21 (stereo not given) | 44 | + | 1899 | 4 | -10 | -1 | 2 | -2
COc1cccc(-n2c(SCC(=O)Nc3nc4ccccc4s3)nc3ccccc3c2=O)c1 | -3 | . | . | . | . | . | . | .
O=C1CNCc2[nH]c3ccccc3c2N1c1ccccc1 | 16 | -8 | 9946 | 33* | 21 | 0 | -10 | -3
CCc1ccc(/C=C/C(=O)N2CCc3cc(S(=O)(=O)N(C)C)ccc32)cc1 | -5 | . | . | . | . | . | . | .
O=[N+]([O-])c1ccc(C2=NN(c3ccccc3)C(c3ccco3)C2)cc1 (stereo not given) | 5 | ? | 18109* | 59* | 31* | 59* | . | 17
Cc1ccccc1Cn1nc(C)c(NC(=O)c2cc3nc(-c4ccco4)cc(C(F)(F)F)n3n2)c1C | -4 | 2 | 3240 | 0 | 4 | 1 | -1 | -1
Cn1ccnc1SCc1cc(=O)[nH]c2ccccc12 | 3 | -5 | 11368 | 0 | -2 | . | . | .
O=S(=O)(NCc1cccnc1)c1cc(Cl)ccc1Cl | -10 | 37* | 7951 | 34* | -29 | 1 | -6 | 2
O=C(CCCN1C(=O)c2ccccc2C1=O)NCc1ccc(F)cc1 | 2 | ? | 3795 | -8 | -3 | . | . | .
CCOc1ccc(NC(=O)c2ccc(Cl)c(NC(=O)c3ccco3)c2)cc1 | -17 | 38* | 3511 | 1 | 14 | -2 | -6 | -3
CC(=O)Nc1ccc(CC(=O)N2CCC(S(=O)(=O)c3nncn3C)CC2)cc1 | -12 | . | . | . | . | . | . | .
COc1ccccc1OC(=O)Cc1cccc2ccccc12 | -34 | 10 | 3967 | 2 | 11 | . | . | .
COc1ccc(C2=NN(C(=O)CN3CCCC3)C(c3ccc(OC)cc3)C2)cc1 (stereo not given) | 4 | 57* | 4751 | 2 | 34* | -1 | -7 | -1
CC(C)CS(=O)(=O)C1CN(C(=O)C(C)(C)Oc2ccc(Cl)cc2)C1 | -3 | . | . | . | . | . | . | .
COc1ccc(S(=O)(=O)NCC2CCCO2)cc1Cl (stereo not given) | -4 | 35* | 2925 | -1 | -12 | -1 | -4 | -2
CCOC(=O)C1CCCN(C(=O)c2cc(Cl)ccc2Cl)C1 (stereo not given) | -7 | 11 | 8952 | 1 | -3 | . | . | .
COc1cc(OC)cc(C(=O)N(Cc2cnc3ccccn23)C2CC2)c1 | -1 | . | . | . | . | . | . | .
COc1ccc(CC(=O)NCc2ccc3c(c2)cc(C)n3C)cc1OC | -1 | -25 | 2746 | 51* | 10 | 2 | -8 | -4
